# In all, about 1,200 compounds went through this assay and about 85 (7%) were called active. Only a selection was taken, and actives are over-represented in it overall. Unmarked numbers belong to inactive results. The call rests on the fitted dose curve.
# Biological target: Beta-2 adrenergic receptor (Homo sapiens) (UniProt P07550)
# Experiment: qHTS assay of beta-arrestin-biased ligands of beta2-adrenergic receptor: Hit Validation with GloSensor; on activation: 0% is about no effect
# Details: W9-Glo22F cells, GloSensor cAMP luminescence, beta2AR agonism; series mostly up to 46.1 µM; activation: at the top concentration
# From the text: The concept of biased agonism is an emerging concept of molecular pharmacology which proposes that seven transmembrane receptors (7TMRs) or G protein-coupled receptors (GPCRs), exist in multiple signaling conformations and complexes and that ligands (either agonists or antagonists) can induce signaling biased responses for distinct signal transduction cascades.
# Furthermore, accumulating evidence over the last decade has drawn attention to a novel function of beta-arrestins as signal transducers that scaffold various signaling molecules upon activation of 7TMRs. […] This beta-arrestin-biased signaling presumably leads to distinct physiological outcomes from those by G protein activation.
# Additionally, the active receptor conformations which […] on this beta-arrestin signaling are likely different from those activating G protein signaling
# The goal of this screening project is to discover and optimize novel beta-arrestin-biased ligands for beta2-AR signaling. A luminescent cell-based assay for beta2-AR-mediated agonism, known as the Tango assay, has been validated in which ligand binding of a recombinant beta2-AR and subsequent recruitment of a recombinant beta-arrestin lead to the release of the transcriptional activator tTA, which upregulates transcription of a tTA-responsive luciferase gene. […] After compounds were identified in this primary screen, they were tested in a counter screen that used luminescence as measure through the GloSensor reagent.
# NIH Molecular Libraries Probe Production Network [MLPCN]
# NIH Chemical Genomics Center [NCGC]
# PI: Bryan Roth (UNC) and Bob Lefkowitz (Duke)
# 2 uL of W9-Glo22F cells are dispensed into a white 1536-well plate. They are incubated overnight at 37 deg C at 5% CO2. 23 nL of compounds and controls are pinned into the wells. Then 2 uL of GloSensor is added and the plate is incubated for 10 min at room temperature.The plates are then read on the ViewLux for luminescence.
# Potency means the concentration at half of the fitted maximal effect.
# Sequence of Beta-2 adrenergic receptor (Homo sapiens) (P07550 whole entry, looked up): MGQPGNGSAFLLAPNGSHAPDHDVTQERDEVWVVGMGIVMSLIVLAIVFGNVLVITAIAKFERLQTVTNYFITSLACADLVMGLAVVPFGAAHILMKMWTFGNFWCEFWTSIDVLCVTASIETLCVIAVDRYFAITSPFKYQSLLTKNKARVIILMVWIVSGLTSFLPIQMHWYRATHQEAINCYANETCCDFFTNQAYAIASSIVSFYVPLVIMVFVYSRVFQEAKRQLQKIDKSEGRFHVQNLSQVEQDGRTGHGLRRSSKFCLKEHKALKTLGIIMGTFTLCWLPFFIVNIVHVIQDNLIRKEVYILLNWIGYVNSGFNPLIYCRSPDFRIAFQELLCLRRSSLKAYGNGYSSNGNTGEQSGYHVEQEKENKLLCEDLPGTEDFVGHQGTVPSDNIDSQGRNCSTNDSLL
Structure (SMILES),activation,Potency
O=C1NC(=O)N(Cc2ccccc2)C(=O)/C1=C/C=C/c1ccco1,-0.857%,
COc1cccc(OCc2cc(C(=O)N3C[C@H]4C[C@@H](C3)c3cccc(=O)n3C4)no2)c1,0.306%,
COC(=O)C1=C(c2ccc(OCc3ccccc3)cc2)C[C@@H]2CC[C@H]1N2C(=O)NCc1ccc(OC)c(OC)c1,,4.11 µM (active)
Clc1ccc2c(c1)C(c1ccccc1Cl)=NCc1nnc(N3CCN(CCOc4ccccc4)CC3)n1-2,0.153%,
COc1cccc(C(=O)C2CCCN(Cc3cccc(C)n3)C2)c1 (stereo not given),-0.153%,
COC(=O)C1=C(c2ccc(OCc3ccccc3)cc2)C[C@@H]2CC[C@H]1N2C(=O)NCc1cccc(OC)c1,-1.16%,
COC(=O)C1=C(c2ccc(OCc3ccccc3)cc2)C[C@@H]2CC[C@H]1N2C(=O)NCc1cccc(C(F)(F)F)c1,-2.33%,
O=c1c2ccccc2nc(/C=C/c2ccc(O)c(O)c2)n1-c1ccccc1,,32.6 µM (active)
COC(=O)C1=C(c2ccc(-c3ccccc3)c(F)c2)C[C@@H]2CC[C@H]1N2C(=O)NCc1ccco1,-2.33%,
COC(=O)C1=C(c2ccc(OC)c(OC)c2)C[C@@H]2CC[C@H]1N2C(=O)NCc1cccc2ccccc12,0%,
c1cncc(C2Nc3cccc4cccc(c34)N2)c1,0%,
OC12ONC(c3ccccn3)C1N1CCC2CC1 (stereo not given),1.16%,
COC(=O)C1=C(c2ccc(-c3ccccc3)c(F)c2)C[C@@H]2CC[C@H]1N2C(=O)NCCOc1ccc(OC)cc1,-2.33%,
CNCC(O)c1ccc(OC(=O)C(C)(C)C)c(OC(=O)C(C)(C)C)c1 (stereo not given),,0.259 µM (active)
COC(=O)C1=C(c2ccc(F)cc2F)C[C@@H]2CC[C@H]1N2C(=O)NCCNC(C)=O,-2.33%,

# — PubChem BioAssay AID588790 (National Center for Advancing Translational Sciences (NCATS), 2011)
